The source made the active and inactive calls.

Assay [1] has as its system Plasmodium falciparum Sir2 (PF13_0152, Sir2A). In words: pfSir2 binders on small-molecule microarrays, primary screen, biochemical, small-molecule microarray, 635 nm fluorescence (AID 1098).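 Also: score merges spot fluorescence intensity with its signal-to-noise ratio.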 The conditions noted are these: small-molecule microarray binding, fluorescence 635 nm; higher = more signal.
The nature of assay [2]: small-molecule microarray binders of probe aDKK1, primary screen, biochemical, biotinylated probe, 635/667 nm fluorescence (AID 1099).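 Also: score merges 667nm spot fluorescence with signal to noise across triplicate slides.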 The conditions noted are these: higher = more signal.
A short description of assay [3]: small-molecule microarray binders of probe aCHRDL2, primary screen, biochemical, biotinylated probe, 635/667 nm fluorescence (AID 1100). The conditions noted are these: higher = more signal.
The nature of assay [4]: splicing luciferase reporter signal modulators, primary screen, spliceosome inhibition project, cell-based, HEK293, splice +/- reporter (AID 1101).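 Also: HEK293 cells carrying a splicing-competent luciferase reporter gene; test concentration not given here.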 The conditions noted are these: luminescence, 24 h, higher = more signal, called active from +8 up or from −8 down.
For assay [5], the target named is Fibroblast growth factor 10 (Homo sapiens) (UniProt O15520). In words: FGF10 binders on small-molecule microarrays, primary screen, biochemical, small-molecule microarray, 635 nm fluorescence (AID 1102). As to conditions: FGF10 binding, fluorescence 635 nm, higher = more signal.
Fibroblast growth factor 10 (Homo sapiens), sequence (O15520 whole entry, looked up): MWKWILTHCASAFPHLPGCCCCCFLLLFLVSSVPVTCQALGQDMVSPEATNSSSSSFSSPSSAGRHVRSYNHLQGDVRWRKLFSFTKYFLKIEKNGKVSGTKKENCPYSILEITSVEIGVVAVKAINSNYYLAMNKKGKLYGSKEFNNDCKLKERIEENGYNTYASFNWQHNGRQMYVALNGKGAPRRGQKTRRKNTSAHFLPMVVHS
Assay [6] relates to glycogen synthase kinase-3 (GSK3A per assay name; protocol says GSK3B). In words: GSK3 binders on small-molecule microarrays, primary screen, biochemical, small-molecule microarray, 635 nm fluorescence, GSK3A (AID 1103). Also: the record names both GSK3A and GSK3B. The conditions noted are these: small-molecule microarray binding, fluorescence 635 nm; higher = more signal.
Assay [7] addresses Epidermal growth factor receptor (Homo sapiens) (UniProt P00533). In words: EGFR binders on small-molecule microarrays, primary screen, biochemical, small-molecule microarray, 635 nm fluorescence (AID 1104).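 Also: score merges 667 nm emission intensity with spot signal to noise over triplicate slides.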 As to conditions: EGFR binding, higher = more signal.
Assay [8] has as its target Follistatin-related protein 3 (Homo sapiens) (UniProt O95633). In words: FSTL3 binders on small-molecule microarrays, primary screen, biochemical, small-molecule microarray, 635 nm fluorescence (AID 1105).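 Also: score merges emission near 667 nm and signal to noise per printed spot across three slides.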 As to conditions: FSTL3 binding, higher = more signal.
Assay [9] addresses Dickkopf-related protein 1 (Homo sapiens) (UniProt O94907). In words: DKK1 binders on small-molecule microarrays, primary screen, biochemical, small-molecule microarray, 635 nm fluorescence scan (AID 1106).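 Also: score merges emission near 667 nm with signal to noise over three replicate slides.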 As to conditions: DKK1 binding, higher = more signal.
The test system of assay [10] is Inhibin beta A chain (activin A). As to the kind of experiment: INHBA (activin A) binders on microarrays, primary screen, biochemical, small-molecule microarray, 635 nm fluorescence scan (AID 1107).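 Also: mouse activin A protein probed at 4.33 µg/mL on printed slides; score merges bound-protein fluorescence near 667 nm with spot signal-to-noise.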 The conditions noted are these: small-molecule microarray binding, higher = more signal.
Assay [11] has as its system Human papillomavirus type 1a protein E7 (residues 44-93). As to the kind of experiment: HPV1a E7 fragment binders on microarrays, primary screen, biochemical, small-molecule microarray, residues 44-93, 635 nm fluorescence (AID 1108).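 Also: E7 fragment applied at 1 µg/mL in TBST for 1 h at 4 C; score combines spot fluorescence with its signal to noise ratio.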 The conditions noted are these: small-molecule microarray binding, fluorescence 635 nm; higher = more signal.
Assay [12] in a line: modulators of HCV replicon luciferase signal, primary screen, HCV replication inhibitor project, Huh7 cells, luciferase reporter (AID 1109).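 Also: huh7 hepatoma cells harbouring a luciferase neomycin HCV replicon reporter; luciferase luminescence as measure of HCV replicon replication; test concentration not given here.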 The conditions noted are these: 48 h, higher = more signal. Background: Replicon systems follow genome replication, usually without infectious particles.
Assay [13] concerns the target Left-right determination factor 2 (Homo sapiens) (UniProt O00292). As to the kind of experiment: LEFTY2 binders on small-molecule microarrays, primary screen, biochemical, small-molecule microarray, 635 nm fluorescence scan (AID 1110). The conditions noted are these: LEFTY2 binding, higher = more signal.
The target of assay [14] is Calmodulin-1 (Homo sapiens) (UniProt P0DP23). As to the kind of experiment: CALM1 binders on microarrays, EGTA buffer, profiling panel, biochemical, small-molecule microarray, Cy5-labelled CALM1 (AID 1111).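 Also: labelled calmodulin applied in Tris saline Tween buffer holding calcium plus EGTA and DTT.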 As to conditions: Cy5-CALM1 binding fluorescence, higher = more signal.
For assay [15] the target is unchanged. As to the kind of experiment: calcium-bound CALM1 binders on microarrays, profiling panel, artefact control for SMM control-protein annotation, biochemical, small-molecule microarray, Cy5-labelled CALM1, plus calcium (AID 1112).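 Also: score merges spot fluorescence with signal to noise from triplicate slides.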 As to conditions: Cy5-CALM1 binding fluorescence, higher = more signal.
The nature of assay [16]: small-molecule microarray binders of probe aWnt5a, primary screen, biochemical, biotinylated probe, 635/667 nm fluorescence (AID 1113).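 Also: score merges 667 nm fluorescence intensity with signal-to-noise per printed feature.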 As to conditions: higher = more signal.
Assay [17] is described as follows: small-molecule microarray binders of probe aShh, primary screen, biochemical, biotinylated probe, 635/667 nm fluorescence (AID 1114).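 Also: probe is biotin-labelled aShh protein from a stem cell growth factor screen; measures binding of labelled protein to compounds printed on the slide; score merges feature fluorescence at 667 nm with signal-to-noise.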 As to conditions: higher = more signal.
Assay [18] is described as follows: small-molecule microarray binders of probe aNog, primary screen, biochemical, biotinylated probe, 635/667 nm fluorescence (AID 1115).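 Also: probe is biotinylated aNog protein used at 0.15 µg/mL for 1 h at 4 C; z-score combines 667 nm fluorescence of each spot with its signal to noise.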 The conditions noted are these: higher = more signal.
In assay [19] the target is Torsin-1A-interacting protein 1 (Homo sapiens) (UniProt Q5JTV8). As to the kind of experiment: LAP1 binders from COS7 cell lysate, primary screen, small-molecule microarray, 635/667 nm fluorescence (AID 1116). As to conditions: COS7-hLAP1 lysate binding, 635 nm fluorescence, higher = more signal.
Torsin-1A-interacting protein 1 (Homo sapiens), sequence (Q5JTV8 whole entry, looked up): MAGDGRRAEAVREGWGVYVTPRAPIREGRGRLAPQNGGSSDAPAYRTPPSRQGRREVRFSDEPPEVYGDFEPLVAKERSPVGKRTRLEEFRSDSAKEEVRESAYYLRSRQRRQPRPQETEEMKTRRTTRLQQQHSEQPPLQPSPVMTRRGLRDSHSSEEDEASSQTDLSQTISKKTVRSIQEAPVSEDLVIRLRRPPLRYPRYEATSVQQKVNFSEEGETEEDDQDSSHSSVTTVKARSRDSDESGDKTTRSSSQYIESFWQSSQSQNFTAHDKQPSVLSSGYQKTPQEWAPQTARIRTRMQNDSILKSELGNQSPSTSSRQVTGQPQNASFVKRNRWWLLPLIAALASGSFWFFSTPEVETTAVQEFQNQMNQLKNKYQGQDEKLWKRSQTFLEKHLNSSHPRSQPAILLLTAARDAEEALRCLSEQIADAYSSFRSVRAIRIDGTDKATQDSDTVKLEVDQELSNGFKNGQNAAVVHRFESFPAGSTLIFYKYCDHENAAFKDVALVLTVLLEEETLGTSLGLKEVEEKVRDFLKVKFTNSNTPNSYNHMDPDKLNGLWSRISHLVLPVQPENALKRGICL
In assay [20] the target is Alpha-bungarotoxin (Bungarus multicinctus) (UniProt P60615). As to the kind of experiment: alpha-bungarotoxin binders on microarray, profiling panel, artefact control for SMM control protein annotation, biochemical, small-molecule microarray, Alexa647 label, 635/667 nm fluorescence (AID 1117). As to conditions: alpha-BTX-A647 binding fluorescence, higher = more signal.
Alpha-bungarotoxin (Bungarus multicinctus), sequence (P60615 whole entry, looked up): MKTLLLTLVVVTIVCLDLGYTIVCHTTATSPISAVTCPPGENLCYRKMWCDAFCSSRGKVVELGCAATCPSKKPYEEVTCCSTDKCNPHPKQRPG

Dickkopf-related protein 1 (Homo sapiens), sequence (O94907 whole entry, looked up): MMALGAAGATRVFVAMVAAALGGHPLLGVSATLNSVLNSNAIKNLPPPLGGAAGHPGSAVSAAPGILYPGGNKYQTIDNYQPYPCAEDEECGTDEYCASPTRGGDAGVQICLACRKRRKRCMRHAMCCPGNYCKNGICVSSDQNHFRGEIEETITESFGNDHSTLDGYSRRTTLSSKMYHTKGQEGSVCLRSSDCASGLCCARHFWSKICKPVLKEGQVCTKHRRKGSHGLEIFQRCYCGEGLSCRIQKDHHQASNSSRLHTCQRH
Epidermal growth factor receptor (Homo sapiens), sequence (P00533 whole entry, looked up): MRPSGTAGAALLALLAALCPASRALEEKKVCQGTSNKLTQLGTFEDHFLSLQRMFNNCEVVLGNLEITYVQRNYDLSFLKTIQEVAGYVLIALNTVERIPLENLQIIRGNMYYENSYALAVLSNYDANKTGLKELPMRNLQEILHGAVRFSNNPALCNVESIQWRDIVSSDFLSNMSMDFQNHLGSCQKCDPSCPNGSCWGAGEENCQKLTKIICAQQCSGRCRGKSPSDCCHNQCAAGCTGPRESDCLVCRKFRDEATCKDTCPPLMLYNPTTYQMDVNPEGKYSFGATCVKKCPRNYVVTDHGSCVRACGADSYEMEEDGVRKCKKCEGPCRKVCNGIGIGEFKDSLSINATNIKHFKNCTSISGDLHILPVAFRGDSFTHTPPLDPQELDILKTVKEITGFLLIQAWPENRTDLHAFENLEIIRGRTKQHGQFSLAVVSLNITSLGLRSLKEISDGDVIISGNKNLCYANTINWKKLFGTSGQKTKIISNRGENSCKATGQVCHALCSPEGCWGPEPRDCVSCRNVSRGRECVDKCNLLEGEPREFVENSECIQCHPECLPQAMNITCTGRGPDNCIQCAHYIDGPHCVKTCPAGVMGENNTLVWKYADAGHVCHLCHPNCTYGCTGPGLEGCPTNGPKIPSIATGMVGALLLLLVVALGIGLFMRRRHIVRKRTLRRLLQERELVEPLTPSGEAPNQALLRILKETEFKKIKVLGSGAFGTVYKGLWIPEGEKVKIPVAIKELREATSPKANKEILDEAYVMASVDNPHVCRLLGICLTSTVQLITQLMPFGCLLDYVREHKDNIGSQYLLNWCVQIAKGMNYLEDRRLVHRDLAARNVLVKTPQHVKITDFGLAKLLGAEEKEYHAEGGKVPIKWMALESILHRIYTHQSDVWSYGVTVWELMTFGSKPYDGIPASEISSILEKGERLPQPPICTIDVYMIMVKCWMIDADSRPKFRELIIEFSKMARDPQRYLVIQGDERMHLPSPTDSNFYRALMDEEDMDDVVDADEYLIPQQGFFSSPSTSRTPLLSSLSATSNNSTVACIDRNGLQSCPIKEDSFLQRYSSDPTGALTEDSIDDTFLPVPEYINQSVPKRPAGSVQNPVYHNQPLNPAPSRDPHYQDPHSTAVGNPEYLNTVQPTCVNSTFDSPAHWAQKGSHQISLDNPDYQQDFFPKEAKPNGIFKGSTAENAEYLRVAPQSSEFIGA
Follistatin-related protein 3 (Homo sapiens), sequence (O95633 whole entry, looked up): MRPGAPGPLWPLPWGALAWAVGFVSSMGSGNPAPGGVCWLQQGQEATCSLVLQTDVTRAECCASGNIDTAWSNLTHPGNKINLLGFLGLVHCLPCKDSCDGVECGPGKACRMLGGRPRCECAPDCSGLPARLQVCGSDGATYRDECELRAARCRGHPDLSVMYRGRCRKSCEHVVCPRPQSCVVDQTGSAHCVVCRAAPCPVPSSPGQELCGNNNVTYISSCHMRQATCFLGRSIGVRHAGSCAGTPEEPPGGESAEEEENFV
Left-right determination factor 2 (Homo sapiens), sequence (O00292 whole entry, looked up): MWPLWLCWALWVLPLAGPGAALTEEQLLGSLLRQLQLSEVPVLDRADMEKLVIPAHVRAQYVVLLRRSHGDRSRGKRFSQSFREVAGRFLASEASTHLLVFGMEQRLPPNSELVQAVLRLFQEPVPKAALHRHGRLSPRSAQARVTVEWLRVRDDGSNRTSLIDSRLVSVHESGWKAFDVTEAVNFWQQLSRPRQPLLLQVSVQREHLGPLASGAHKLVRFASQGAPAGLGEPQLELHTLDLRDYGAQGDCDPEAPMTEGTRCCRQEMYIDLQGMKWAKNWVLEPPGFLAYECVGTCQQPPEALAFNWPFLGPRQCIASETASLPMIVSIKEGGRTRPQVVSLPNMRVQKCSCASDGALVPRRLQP

As for `C[N+](C)(C)CCCCCCNC(=O)[C@H]1C[C@H]2C(=O)N[C@@H](Cc3ccccc3)C(=O)N2[C@H]1c1cccc(OCCO)c1`, the composite z-score in [1] is 1.65; in assay [2], -0.0429; in assay [3] it was 0.0593; in assay [5], 0.985; in assay [6], 1.23; in assay [7], 0.227. For the same molecule, the composite z-score was 1.09 in assay [8]; 0.707 in [9]; 0.279 in assay [10]; 0.658 in [11]; 0.642 in [13]; -0.96 in assay [14]. Also, the composite z-score was -1.03 in [15]; -0.184 in assay [16]; -0.243 in [17]; -0.234 in assay [18]; 0.944 in assay [19]; -0.049 in assay [20]. Moreover, the results for the z-score in assay [4] and in assay [12] were 0.264 (inactive) and 0.487, respectively.

In the case of `[N-]=[N+]=NCc1ccccc1[C@@H]1OC(c2ccc(OCCCO)cc2)=N[C@]1(CCS(=O)(=O)c1ccccc1)C(=O)N1CCCCC1`, the composite z-score in [1] was determined as 1.65; in [2] it was 0.0798; in [3], 0.904; in assay [5] it was 0.828; in assay [6], 1.29; in assay [7], 0.453. The composite z-score in [8] was 1.19; in assay [9], -0.154; in [10], 1.08; in [11], 1.48; in assay [13] it was 0.334; in [14], 1.79. The composite z-score in [15] was 0.415; in [16], 0.0873; in assay [17], 0.333; in assay [18], -0.316; in assay [19], 1.04; in assay [20], 1.34. The z-score is -0.162 (inactive) in [4] and -1.87 in [12].

On to `O=C(CS)NCCCCCNC(=O)[C@H]1C[C@H]2C(=O)NCC(=O)N2[C@H]1c1cccc(OCCO)c1`, for which the composite z-score in [1] is 1.59; in assay [2], -0.248; in assay [3], 0.504; in [5] it was -0.0137; in [6] it was -1.11; in assay [7], -0.538. Moreover, the composite z-score is 0.101 in assay [8]; 0.129 in [9]; -0.462 in assay [10]; -1.02 in [11]; -0.356 in assay [13]; -0.213 in assay [14]. The composite z-score in assay [15] is 0.787; in assay [16], -0.152; in assay [17] it was 0.294; in assay [18], -0.311; in [19] it was -0.631; in [20] it was 0.854. Besides, the z-score in assay [4] was -0.957 (inactive); in [12] it was 1.34.

`COc1ccc(NC(=O)O[C@H]2[C@H](OC(=O)c3cc4ccccc4[nH]3)[C@@H](OC(=O)c3cc4ccccc4[nH]3)[C@@H](OC)O[C@@H]2CO)cc1`: the composite z-score in assay [1] is 1.24; in assay [2] it was -0.0147; in assay [3], 0.358; in assay [5], 0.523; in [6], 0.212; in assay [7] it was -0.245. In addition, the composite z-score in assay [8] was 0.448; in assay [9], -0.011; in assay [10], 0.287; in [11], -0.548; in assay [13] it was 0.046; in assay [14], 0.467. The composite z-score in assay [15] is -0.206; in assay [16], -0.0512; in assay [17], 0.0121; in assay [18] it was -0.0612; in assay [19], 1.04; in [20] it was 0.243. Moreover, the z-score in [4] was -1.07 (inactive); in assay [12], -1.98.

For the molecule `COCCOC(=O)N1C(=O)[C@@]2(c3ccccc31)[C@H](C(=O)N1CCCCCCC1)[C@H]1C(=O)O[C@H](c3ccccc3)[C@H](c3ccccc3)N1[C@@H]2c1ccc(OCCO)cc1`, the composite z-score in assay [1] worked out at 2.08; in assay [2] it was 3.12; in assay [3], 1.76; in [5], 1.69; in assay [6], 1.49; in assay [7], 2.05. In addition, the composite z-score in assay [8] came to 1.79; in assay [9], 2.72; in assay [10], 1.77; in [11], 1.63; in assay [13], 1.91; in assay [14] it was 3.2. In addition, the composite z-score in assay [15] came to 1.76; in assay [16], 1.65; in [17], 3.65; in assay [18], 3.67; in assay [19], 5.73; in assay [20] it was 4.02. Besides, the z-score in assay [4] is -0.69 (inactive); in assay [12] it was -2.07.
